# High-throughput results: PubChem, Paczesny and Yang Labs, IUPUI and University of Michigan
# ST2 inh: IL1RL1 inhibition; AlphaLISA ST2-Fc/biotin-IL-33 interaction, 1 h; AID 1259354; inhibition, % for hits at 17 µM; 78,000 compounds, 2.3% hits; in the data active means inhibition above about 30%
# * marks the source's active call; other numbers are inactive results; i = inactive. Only a selection was taken, and hits are over-represented in it overall.
SMILES,ST2 inh
COc1cccc(C2N(c3ccccn3)C(=O)C3CCCN32)c1 (centres undefined),i
COc1ccc(-c2ccc(=O)n3c2[C@@H]2C[C@@H](CN(C(=O)COCC(=O)O)C2)C3)cc1,i
COc1ccc(CN2CCN(C)CC2)c(C)c1C,i
O=[N+]([O-])c1cccc(CN2CCN(c3ccc(Cl)cc3)CC2)c1,47%*
Nc1c2c(nc3ccccc13)CCCCC2,i
C(#CCN1CCCCC1)COc1ccccc1,i
Oc1c(Cl)cc(Cl)cc1CN1CCN(c2ccccc2F)CC1,i
COc1ccc(N=Cc2cc3c(cc2O)OC(N)=C(C#N)C3c2ccco2)cc1 (centres undefined),30%*
Cc1o[nH]c(=O)c1CC(N)C(=O)O (centres undefined),i
CCCCOc1ccc(C2C(C#N)=C(N)Oc3c2c(=O)oc2ccccc32)cc1OC (centres undefined),i
c1ccc(CN2CCN(c3ccccc3)CC2)cc1,i
c1cc2c(c(-c3nccc4[nH]ccc34)c1)CCNC2,i
